Screening results from PubChem BioAssay.
NALP1 inh: NALP1 inhibition; S. cerevisiae NALP1/ASC/caspase-1 growth, X-gal OD620, 72 h; inhibition, % at 10 µM; AID 2071; 280,000 tested, 0.61% active; in the data active means inhibition mostly above about 24%, no sharp cut-off; inactive means mostly below about 32%
tim23-1 inh: tim23-1 yeast growth inhibition; inhibition, % at 20 µM; AID 463212; 330,000 tested, 1.3% active; S. cerevisiae tim23-1 growth, BacTiter-Glo luminescence, 24 h;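 active means growth inhibition of the mutant yeast at or above 50%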;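 further: temperature-sensitive mutant grown at 25 °C; plate controls were DMSO-treated mutant yeast for no effect and medium wells lacking yeast for full effect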
tim10-1 inh: inhibits growth of tim10-1 mutant yeast; S. cerevisiae tim10-1 ts strain growth, BacTiter-Glo, 24 h; inhibition, % at 20 µM; 330,000 tested, 2.2% active;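 active means inhibition of at least 40%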;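 further: mutant grown at 25 °C; 0% = DMSO wells with yeast and 100% = wells holding no yeast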
NALP3 yeast inh: blocks the NALP3 inflammasome reconstituted in yeast; AID 2825; 330,000 tested, 0.39% active; Yeast reconstituted NLRP3/ASC/caspase-1, beta-gal luminescence, 24 h; inhibition, % at 10 µM;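 active means inhibition of 50% or more; inactive means inhibition below 50%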;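 further: plate controls were induced DMSO wells for no effect and uninduced yeast grown without galactose for full effect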
TIM10 inh: TIM10 yeast growth inhibition | S. cerevisiae TIM10 strain growth, BacTiter-Glo luminescence, 24 h | inhibition, % at 10 µM | 330,000 tested, 1.4% active | AID 463195;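 active means inhibition of 40% or more at the single tested concentration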;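 further: wild-type TIM10 isogenic control strain grown at permissive 25 °C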
PfHsp90 set2: inhibits growth of yeast expressing Plasmodium falciparum Hsp90. S. cerevisiae expressing PfHsp90, BacTiter-Glo ATP, 48 h; yeast lacking PDR1 and PDR3 efflux regulators. inhibition, % at 9.4 µM. 310,000 tested, 0.32% active;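 active means every replicate shows inhibition above about 80%, whatever the replicate mean, limit read from the data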;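 further: 0% = DMSO neutral controls and 100% = 20 µM radicicol positive controls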
tim10-1 conf: tim10-1 yeast growth inhibition, confirmed; shares compounds with tim10-1 inh; S. cerevisiae tim10-1 ts strain growth, BacTiter-Glo, 24 h; inhibition, % at 20 µM; 7,400 tested, 56% active;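 active means inhibition of yeast growth at or above a set limit in either of two repeat tests at 20 µM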;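 further: tim10-1 mutant grown at permissive 25 °C to find synthetic lethal compounds; 0% = DMSO yeast wells and 100% = medium wells without yeast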
TIM10 conf: confirmation of TIM10 yeast growth inhibitors; S. cerevisiae tim10 strain growth, BacTiter-Glo luminescence, 24 h; 4,600 tested, 63% active; shares compounds with TIM10 inh; inhibition, % at 10 µM;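 active means inhibition of yeast growth at or above a set limit in either of two replicates at 10 µM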;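 further: this counterscreen used the strain with wild-type TIM10; 0% = yeast with DMSO and 100% = medium wells lacking yeast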
tim23-1 confirm: confirmation of tim23-1 mutant yeast growth inhibitors; 4,400 tested, 83% active; shares compounds with tim23-1 inh; inhibition, % at 20 µM; AID 463218; S. cerevisiae tim23-1 growth, BacTiter-Glo luminescence, 24 h;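 active means inhibition above about 39% in either of two replicate wells at 20 µM, limit read from the data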;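 further: temperature-sensitive tim23-1 mutant grown at 25 °C; 0% = DMSO wells with yeast and 100% = medium wells without yeast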
* hit, by the source's call; ? = inconclusive; · = no result shown. Most compounds without a hit are left out; they make up all but 4.1% or so of the library.

SMILES	NALP1 inh	tim23-1 inh	tim10-1 inh	NALP3 yeast inh	TIM10 inh	PfHsp90 set2	tim10-1 conf	TIM10 conf	tim23-1 confirm
CN(CC(=O)Nc1cccc2ccccc12)C(=O)c1ccc(F)cc1F	·	17	14	6	5	-15	·	·	·
CC(OC(=O)C1CC1)C(=O)Nc1cccc(S(=O)(=O)N2CCOCC2)c1 (centres undefined)	·	8	12	6	-1	-2	·	·	·
O=[N+]([O-])c1cccc(-c2nnc(-c3ccccc3F)o2)c1	17	26	28	5	8	-28	·	·	·
C=C(C)COc1ccc(-c2[nH]ncc2Oc2ccc(OC)cc2)c(O)c1	·	43	-16	13	29	?	·	·	·
COc1cc(C=O)ccc1OCc1ccncc1	6	0	15	11	13	-10	·	·	·
S=c1[nH]nc(C2CCCCC2)n1/N=C/c1ccccc1Cl	8	64*	58*	23	27	-38	29*	·	61*
O=C(NCCSCc1ccco1)Nc1cc(Cl)cc(Cl)c1	·	54*	46*	15	34	-6	35*	·	56*
CCc1nn(CCCC(=O)NCc2ccccc2Br)c(=O)c2cc3occc3n12	14	50*	43*	21	3	17	-4	·	54*
COc1ccc(S(=O)(=O)N2CCC(C(=O)N(C)Cc3ccc(C)o3)CC2)cc1OC	·	19	10	2	6	38	·	·	·
O=C(N/N=C/c1cc(Cl)cc([N+](=O)[O-])c1O)c1cc(-c2ccccn2)nc2ccccc12	·	51*	45*	16	19	-13	9	·	23
Cc1oc2ccc(O)cc2c1C(=O)c1ccc(Cl)cc1	18	23	31	2	5	-6	·	·	·
N/C(=N\OC(=O)Nc1ccccc1)c1cccc(C(F)(F)F)c1	3	64*	54*	7	14	-5	41*	·	49*
CCC(=O)NC(c1cc(Cl)c2cccnc2c1O)C1CC1 (centres undefined)	·	58*	40*	16	10	4	19	·	58*
O=C(OCc1nnc(-c2ccccc2)o1)c1ccc([N+](=O)[O-])o1	·	80*	78*	3	-36	·	59*	·	84*
CC(=O)c1c(O)cc(=O)n(-c2ccccc2)c1-c1ccc(C)cc1	-2	-1	2	-6	8	2	·	·	·
Cc1cc(C)n(/N=C/c2cc(Cl)cc(Cl)c2O)c(=O)c1	12	61*	48*	5	25	-44	12	·	72*
C#CCOCCOCCOCCNc1nc(N2CCN(C(=O)CCCCCCCCCCNC(=O)[C@H](CCCCN)n3cc(C[C@@H](C)CC)nn3)CC2)nc(N2CCN(C(=O)CCCCCCCCCCNC(=O)[C@H](CCCN=C(N)N)n3cc(C[C@@H](C)CC)nn3)CC2)n1	·	47	29	11	-6	-9	·	·	·
O=C(c1cc(COc2ccc(F)cc2Cl)on1)N1CCCCCCC1	18	51*	41*	22	14	5	16	·	42*
CC1=CC(C)(C)N(C(=O)CN2C(=O)CCC2=O)c2ccccc21	-5	5	11	-1	3	11	·	·	·
Cc1cc(C)n(CC(C)(O)c2ccccc2)n1 (centres undefined)	·	-5	-6	-12	-2	11	·	·	·
S=C(N/N=C/c1cccs1)NC1CC2CCC1C2 (centres undefined)	-1	72*	48*	23	50*	5	46*	60*	58*
CCc1ccc(-n2cc(-c3ccc([N+](=O)[O-])cc3)[nH]c2=S)cc1	-4	35	33	15	31	3	·	·	·
Cc1ccc(-c2nc3cccnc3s2)cc1NS(=O)(=O)c1cccs1	5	58*	43*	-37	6	-38	32*	·	53*
COc1cccc(-c2nnc3sc(-c4ccco4)nn23)c1	8	5	-8	28	-14	·	·	·	·
O=C1C2C(c3ccccc3)CC=CC2[C@H](c2ccoc2)N1Cc1ccccc1 (some centres undefined)	-1	8	34	14	12	-13	·	·	·
SMILES	NALP1 inh	tim23-1 inh	tim10-1 inh	NALP3 yeast inh	TIM10 inh	PfHsp90 set2	tim10-1 conf	TIM10 conf	tim23-1 confirm
CN(C(=O)COC(=O)c1ccc(Cl)c(S(=O)(=O)NCc2ccccc2)c1)C1CCS(=O)(=O)C1 (centres undefined)	·	·	·	·	·	-9	·	·	·
CCCNC(=O)c1ccc2c(c1)C1C3CCC(C3)C1C(c1ccccc1)N2 (centres undefined)	25	53*	47*	1	37	-16	44*	·	57*
O=C(NC1CCCCCCC1)c1ccccc1O	19	65*	46*	24	49*	14	34*	46*	60*
CN1CCN(C(c2ccc(C(F)(F)F)cc2)c2cc(Cl)c3cccnc3c2O)CC1 (centres undefined)	27	66*	43*	39	53*	·	36*	26	70*
O=C(COc1ccccc1Br)c1ccc(O)cc1O	13	66*	50*	22	32	-16	40*	·	58*
CC(c1ccon1)N(C)C(=O)c1ccc2nc(Cc3cccc(Cl)c3)oc2c1 (centres undefined)	23	32	32	12	17	-6	·	·	·
N/C(Cc1ccc([N+](=O)[O-])cc1)=N\OC(=O)CC1CCCCC1	39	79*	65*	31	86*	8	64*	92*	83*
CCN(CC(=O)Nc1ccc(NC(C)=O)cc1)C(=O)c1cn(-c2ccccc2)nc1-c1cccs1	·	6	7	12	5	·	·	·	·
Cc1ccc(N(C)S(=O)(=O)c2cccc(C(=O)Nc3nc4ccccc4[nH]3)c2)cc1	18	56*	41*	12	34	-17	42*	·	53*
CCNC(=O)O/N=C(\C)c1sc(-c2ccc(Cl)cc2)nc1C	-8	57*	60*	18	21	-12	54*	·	64*
CC(C)Sc1nc2c(c(=O)n(C)c(=O)n2C)n1Cc1ccc(Cl)cc1	26	23	1	12	-18	-42	·	·	·
COc1ccc(N=Nc2c(C)[nH]c3ccccc23)cc1	·	89*	43*	20	38	-6	40*	·	78*
CCOC(=O)Cc1csc(NC(=S)NC(=O)CC(C)C)n1	26	55*	50*	-47	42*	-29	47*	39*	56*
CCOc1ccc2nc(NC(=O)CN3C(=O)NC4(CCCC4)C3=O)sc2c1	·	-2	-4	11	-4	9	·	·	·
COc1ccc(S(=O)(=O)Nc2cc(SCC(=O)O)c(O)c3ccccc23)cc1	19	58*	44*	25	33	10	28	·	-17
